19 molecules from PubChem BioAssay (NCATS) can be followed below.

Records with an inconclusive call do not appear. The source made the active and inactive calls. Calls come from the whole dose curve; as a rule, active = well fitted curve in the direction sought with a large enough effect; inconclusive = small, poorly fitted or top-dose-only effect, or another doubt; inactive = no such curve, though single readings can be large; an effect the other way counts as inactive or inconclusive.

Assay [1] can be described thus: Quantitative High-Throughput drug screen in 47 multiple myeloma cell lines against the NCATS MIPE library collection: Karpas25_ECACC cell viability assay (AID 1918968; note: nearly all actives have a fitted effect of over 35% in size). Put shortly:
(§1)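 Myeloma cells (500 per well) were exposed to MIPE 4.0 compounds by pin transfer and incubated 48 hours at 37C, 5% CO2. Viability was read as ATP by CellTiter-Glo luminescence, normalised to DMSO (100%) and media-only (0%) wells.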

A short description of assay [2]: Quantitative High-Throughput drug screen in 47 multiple myeloma cell lines against the NCATS MIPE library collection: KMS27_JCRB cell viability assay (AID 1918970). Note: nearly all actives have a fitted effect of over 30% in size. Conditions: KMS27 myeloma cells, CellTiter-Glo ATP viability, 48 h; viability (% of DMSO): at 45.8 µM (top of the series). The essentials:
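Luminescent ATP read-out (CellTiter-Glo, 5 min at room temperature) after 48 h compound exposure of 500 KMS27_JCRB cells per well; DMSO wells define full viability and media-only wells zero.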

A short description of assay [3]: Quantitative High-Throughput drug screen in 47 multiple myeloma cell lines against the NCATS MIPE library collection: KMS12BM_JCRB cell viability assay (AID 1918971). Note: nearly all actives have a fitted effect of over 35% in size. The essentials: (§2)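 CellTiter-Glo luminescence (ATP) after 48 h compound exposure, 37C/5% CO2; 500 cells/well; MIPE 4.0 approved/investigational drugs pinned in; DMSO = 100%, media only = 0% viability.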

Assay [4] is described as follows: Quantitative High-Throughput drug screen in 47 multiple myeloma cell lines against the NCATS MIPE library collection: KMS12PE_JCRB cell viability assay (AID 1918972). Note: nearly all actives have a fitted effect of over 30% in size. The essentials: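 Luminescent ATP measurement with CellTiter-Glo gives viability, scaled between DMSO-only wells (100%) and media-only wells (0%). Cells, 500 per well, faced library compounds for 48 hours at 37C.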

Assay [5] can be described thus: Quantitative High-Throughput drug screen in 47 multiple myeloma cell lines against the NCATS MIPE library collection: KMS26_JCRB cell viability assay (AID 1918975). Note: nearly all actives have a fitted effect of over 45% in size. Put shortly: as §2
Assay [6] is described as follows: Quantitative High-Throughput drug screen in 47 multiple myeloma cell lines against the NCATS MIPE library collection: MOLP8_DSMZ cell viability assay (AID 1918977). Note: nearly all actives have a fitted effect of over 45% in size. Put shortly: (§3)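 qHTS format: cells plated (500/well), pin-dosed with MIPE 4.0 compounds, kept 48 h at 37 °C. Readout was CellTiter-Glo luminescence, median RLU.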
A short description of assay [7]: Quantitative High-Throughput drug screen in 47 multiple myeloma cell lines against the NCATS MIPE library collection: NCIH929_DSMZ cell viability assay (AID 1918978). Note: nearly all actives have a fitted effect of over 35% in size. The essentials: as §3
Assay [8] can be described thus: Quantitative High-Throughput drug screen in 47 multiple myeloma cell lines against the NCATS MIPE library collection: MMM1_PLB cell viability assay (AID 1918976). Note: nearly all actives have a fitted effect of over 35% in size. Put shortly:
as §3

Assay [9] is described as follows: Quantitative High-Throughput drug screen in 47 multiple myeloma cell lines against the NCATS MIPE library collection: KMS20_JCRB cell viability assay (AID 1918973). Note: nearly all actives have a fitted effect of over 45% in size. Put shortly:
as §1
Potency is the fitted concentration of half-maximal effect.

As for `CNC1[C@H](O)C(O[C@@H]2C(O)C(O[C@H]3O[C@H]([C@@H](C)NC)CC[C@H]3N)[C@@H](N)C[C@H]2N)OC[C@]1(C)O` (stereo partly drawn), the Potency result in assay [1], in assay [2], in [3], in assay [4], in [5] and in [6] was “inactive” throughout. Also, in [7], the Potency entry was “inactive”.
`Cc1c(-c2cccc3c(CCCOc4cccc5ccccc45)c(C(=O)O)n(Cc4cccnc4)c23)c(COc2ccc(N3CCN([S+](=O)([O-])N(C)C)CC3)cc2)nn1C`: the Potency in [1] was 20.9 µM (active); in assay [3] it was 23.5 µM (active); in assay [7], 3.72 µM (active). Further, the Potency entry in [2] and in assay [4] was “inactive” each time.
`CC(C)C[C@@H](C(=O)N[C@H](C(=O)OC1CCCC1)c1ccccc1)[C@H](O)C(=O)NO`: the Potency in assay [1] is 20.9 µM (active); in [2] it was 2.64 µM (active); in assay [3], 18.7 µM (active); in assay [4] it was 2.09 µM (active); in [5], 18.7 µM (active); in assay [8], 23.5 µM (active). Further, the Potency is 23.5 µM (active) in [6] and 18.7 µM (active) in assay [7].
In the case of `C[C@]12C=CC(=O)C=C1CC[C@@H]1[C@@H]2[C@@H](O)C[C@@]2(C)[C@@H]1CC[C@]2(O)C(=O)CO`, the Potency in assay [1] was 0.296 µM (active); in assay [3], 11.8 µM (active); in assay [8], 0.166 µM (active); in assay [6], 0.0743 µM (active); in [7], 2.35 µM (active). Besides, the Potency result in assay [2] and in assay [4] was “inactive” throughout.
For `CCNC(=O)CCCC=CC[C@@H]1[C@H](C=CC(O)CCc2ccccc2)[C@@H](O)C[C@@H]1O` (stereo partly drawn), the Potency entry in assay [1], in assay [2], in assay [4] and in assay [7] was “inactive” in each case. In addition, in assay [3], the Potency is 7.43 µM (active).
With `CN(C)c1nc(Cc2ccc(NC(=O)c3ccc(C(F)(F)F)cc3)cc2)nc(N(C)C)c1CC(=O)O`, in assay [1], the Potency was 10.5 µM (active). Further, the Potency result in assay [2], in assay [3], in [4], in [5] and in [7] was “inactive” in each case.
With `COc1cc(F)c(C(C)C)cc1-c1ccc(C(F)(F)F)cc1CN1C(=O)O[C@H](c2cc(C(F)(F)F)cc(C(F)(F)F)c2)[C@@H]1C`, the Potency entry in assay [1], in assay [2], in [4], in [5] and in assay [7] was “inactive” each time. Also, the results for the Potency in assay [3] and in assay [8] were 3.32 µM (active) and 1.18 µM (active), respectively.
For `N[C@@H](CC(=O)N1CCn2c(nnc2C(F)(F)F)C1)Cc1cc(F)c(F)cc1F`, the Potency entry in assay [1], in assay [2], in assay [3], in [4] and in assay [7] was “inactive” each time. Besides, in [8], the Potency is 1.87 µM (active).
For `CCc1cc(-c2n[nH]c(C)c2-c2ccc3c(c2)OCCO3)c(O)cc1O`, the Potency in assay [1] was 7.43 µM (active); in [2], 5.9 µM (active); in [3], 5.26 µM (active); in assay [4], 5.26 µM (active); in [5] it was 5.26 µM (active); in assay [6], 2.64 µM (active). For the same molecule, the Potency in [7] is 8.33 µM (active).
With `O=C1CCCC(=O)C1C(=O)c1ccc(C(F)(F)F)cc1[N+](=O)[O-]`, the Potency result in [1], in assay [2], in [4] and in assay [7] was “inactive” in each case. In assay [3], the Potency was 0.166 µM (active).
Turning to `Oc1ccc(C=Cc2cc(O)cc(O)c2)cc1`, the Potency was 18.7 µM (active) in [1], 33.2 µM (active) in assay [3] and 16.6 µM (active) in assay [8]. Also, the Potency result in assay [2] and in assay [4] was “inactive” each time.
With `NCc1c[nH]c(=S)n1[C@H]1CCc2c(F)cc(F)cc2C1`, the Potency in [1] is 23.5 µM (active); in assay [2], 11.8 µM (active); in assay [3] it was 13.2 µM (active); in assay [4], 14.8 µM (active); in assay [5], 20.9 µM (active); in [6] it was 18.7 µM (active).
For the molecule `O=C(CCCN1CCN(c2ccc(F)cc2)CC1)NC1c2ccccc2CSc2ccccc21` (stereo not drawn), the Potency was 3.32 µM (active) in assay [1]; 5.9 µM (active) in assay [2]; 11.8 µM (active) in assay [3]; 4.18 µM (active) in assay [4]; 5.9 µM (active) in [8].
As to `COc1cc2c(cc1OC)[C@@H]1Cc3ccc(OC)c(OC)c3CN1CC2`, the Potency in assay [1] is 16.6 µM (active); in [3] it was 18.7 µM (active); in assay [4], 0.332 µM (active); in assay [5] it was 4.69 µM (active); in assay [6], 7.43 µM (active). Besides, the Potency result in assay [2] and in assay [7] was “inactive” throughout.
Take `CC1(C)C(N(O)C(=O)Nc2ccc(Cl)cc2)N(c2ccc(Cl)cc2)C(=O)N1CC(=O)NN=CC=Cc1ccc([N+](=O)[O-])o1` (stereo not drawn): the Potency is 8.33 µM (active) in [1]; 8.33 µM (active) in [3]; 8.33 µM (active) in assay [5]; 14.8 µM (active) in assay [8]; 3.72 µM (active) in assay [6]; 7.43 µM (active) in [7]. The Potency entry in [2] and in [4] was “inactive” throughout.
Take `CC(C)CNc1ccnc(NCc2csc(-c3ccccc3)n2)n1`: the Potency in [1] was 0.935 µM (active); in assay [2], 13.2 µM (active); in assay [3], 16.6 µM (active); in [4], 4.69 µM (active); in assay [5], 16.6 µM (active); in assay [6], 20.9 µM (active). The Potency in assay [7] was 20.9 µM (active).
As for `CN1C(=O)C(Cc2c[nH]c3ccccc23)NC1=S` (stereo not drawn), the Potency was 13.2 µM (active) in assay [1], 13.2 µM (active) in assay [3] and 11.8 µM (active) in assay [8]. Moreover, the Potency entry in assay [2], in assay [9], in assay [5] and in assay [6] was “inactive” throughout.
For the molecule `CN(C)CCN(Cc1ccc(Cl)cc1)c1ccccn1`, the Potency is 11.8 µM (active) in assay [1] and 10.5 µM (active) in assay [7]. Moreover, the Potency result in assay [2], in assay [3] and in [4] was “inactive” in each case.
As for `CN(C)S(=O)(=O)c1ccc2c(c1)C(=Cc1cc3c([nH]1)CCCC3)C(=O)N2`, the Potency is 16.6 µM (active) in assay [1]; 3.32 µM (active) in [2]; 8.33 µM (active) in assay [3]; 10.5 µM (active) in assay [9]; 2.35 µM (active) in assay [5].
